High-throughput results deposited in PubChem by National Center for Advancing Translational Sciences (NCATS).
HepG2 tox-1 = counter-screen for TGF-b inhibitors: cytotoxicity in HepG2 cells; 0.76% of 410,000 active; HepG2 CAGA-GFP viability, ATP luminescence, 18 h; AID 588856; Potency, µM (highest dose often 46.1 µM), most hits filed as cytotoxic
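CellTiter-Glo luminescence gave cytotoxicity after 18 hours at 37 degrees C. The cells were HepG2 CAGA-GFP in 1% FBS DMEM, stimulated with 500 pg/mL TGF-beta after compound addition. %Activity was normalised to no-cell wells (complete cell-killing) and DMSO (no toxicity), and curves were fitted and classified.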
TDP1 cell noCPT = qHTS for Inhibitors of human tyrosyl-DNA phosphodiesterase 1 (TDP1): qHTS in cells in absence of CPT; DT40 Tdp1-/- hTDP1 cells, no CPT, ATP luminescence, 48 h; Potency, µM (top dose mostly 46.2 µM), most hits filed as inhibitors; AID 686978, 2013; 15% of 420,000 active; also: nearly all actives have a fitted effect of over 55% in size
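A cellular qHTS used chicken DT40 cells lacking endogenous Tdp1 but carrying stably transfected human TDP1. Compounds were applied without camptothecin, and cell growth kinetics were judged by ATP-dependent luminescence after ≥48 hr.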
IL1B secr inh = inhibitors of inflammasome signaling (IL-1 beta secretion) | activity change, % at 57.5 µM | THP-1 LPS/ATP IL-1B secretion, AlphaLISA, 16 h; stronger effect = lower value | 4.7% of 360,000 active; in the data active = activity change below about -50%; inconclusive = mostly about -30% to -49%
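Secreted IL-1B measured by AlphaLISA bead assay after 16 h compound exposure of THP-1 cells; compounds (final up to 57.5 uM) added 1 h before LPS (250 ng/mL) and ATP (1.25 mM) stimulation; lower signal means less secretion.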
ASM inhibitor = inhibitors of human secretory acid sphingomyelinase | AID 504937 | placental ASM, HMU-PC fluorogenic substrate, 60 min | Potency, µM (highest dose often 57.5 µM), usual class: inhibitors | 0.006% of 340,000 active | P17405
Target sequence (P17405 47-631 limits assumed): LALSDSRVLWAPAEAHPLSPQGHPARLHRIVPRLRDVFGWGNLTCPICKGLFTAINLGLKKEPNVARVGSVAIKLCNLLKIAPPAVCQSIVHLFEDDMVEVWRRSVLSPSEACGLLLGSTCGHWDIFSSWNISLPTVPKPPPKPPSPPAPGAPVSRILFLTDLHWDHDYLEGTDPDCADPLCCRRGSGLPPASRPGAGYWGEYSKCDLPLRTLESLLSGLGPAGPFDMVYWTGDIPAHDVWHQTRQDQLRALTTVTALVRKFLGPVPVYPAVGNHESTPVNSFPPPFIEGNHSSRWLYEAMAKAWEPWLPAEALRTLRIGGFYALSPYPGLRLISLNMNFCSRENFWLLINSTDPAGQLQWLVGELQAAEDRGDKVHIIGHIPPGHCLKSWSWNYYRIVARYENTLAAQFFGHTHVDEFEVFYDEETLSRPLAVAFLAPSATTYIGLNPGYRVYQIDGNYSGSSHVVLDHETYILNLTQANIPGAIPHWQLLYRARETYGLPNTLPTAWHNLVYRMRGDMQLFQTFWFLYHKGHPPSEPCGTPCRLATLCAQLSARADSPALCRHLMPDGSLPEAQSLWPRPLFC
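HMU-PC0 cleavage (9 uM final) by human placental ASM, 60 min at 37 °C following 10 min compound exposure at RT; stopped at pH 10, fluorescence Ex 386/Em 447 nm.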
TDP1 cell CPT = DT40-hTDP1 cell growth loss with CPT | chicken DT40 Tdp1-/-;hTDP1 cells + 20 nM CPT, ATP luminescence, 48 h | Potency, µM (top dose mostly 46.2 µM), actives largely listed as inhibitors | 12% of 420,000 active; also: nearly all actives have a fitted effect of over 55% in size
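Cell growth measured by CellTiter-Glo luminescence after a minimum 48 h, 37 C compound exposure with 20 nM CPT in Tdp1-knockout DT40 cells stably expressing hTDP1, seeded 400/well; qHTS titration format.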
TGFb SMAD3 inh = blocks TGF-b signaling | Potency, µM (doses to about 46.1 µM), usual class: inhibitors | AID 588855 | HepG2 CAGA-GFP TGF-b/SMAD3 reporter, GFP fluorescence, 18 h; TGF-beta stimulated, 500 pg/mL final | 1.2% of 410,000 active; also: nearly all actives have a fitted effect of over 65% in size
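Read-out: total well GFP (ex488/em500-530) summed from mean per-cell fluorescence. Cells: HEPG2 CAGA-GFP, 1% FBS DMEM, 18 h at 37 degrees C with 500 pg/mL final TGF-beta. Unstimulated wells served as the full-inhibition control; stimulated DMSO wells = 0%.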
TGFb confirm = TGF-b pathway inhibition, cherry-pick retest. shares compounds with TGFb SMAD3 inh. AID 720534. HepG2 CAGA-GFP TGF-b reporter, GFP fluorescence, 18 h; cells stimulated with TGF-beta, 500 pg/mL. Potency, µM (highest dose often 46.1 µM), usual class: inhibitors. 63% of 1,600 active; also: nearly all actives have a fitted effect of over 65% in size
HepG2 tox-2 = toxic to HepG2 cells in TGF-b counterscreen. shares compounds with TGFb SMAD3 inh. HepG2 CAGA-GFP viability, ATP luminescence, 18 h; cells stimulated with TGF-beta, 500 pg/mL. Potency, µM (highest dose often 46.1 µM), usual class: inhibitors. 27% of 1,600 active. AID 720535; also: nearly all actives have a fitted effect of over 70% in size
TGFb CCL64 inh = orthogonal confirmation of TGF-b inhibitors in CCL64 cells. 41% of 1,600 active. CCL64 CAGA-GFP reporter, TGF-b stimulated, GFP fluorescence, 18 h. Potency, µM (highest dose often 46.1 µM), usual class: inhibitors. shares compounds with TGFb SMAD3 inh; also: nearly all actives have a fitted effect of over 65% in size
TGFb COP inh = blocks TGF-b signaling in HepG2 COP reporter; Potency, µM (top dose mostly 46.1 µM), usual class: inhibitors; shares compounds with TGFb SMAD3 inh; 3% of 1,600 active; HepG2 COP-GFP TGF-b reporter, GFP fluorescence, 18 h; cells stimulated by added recombinant TGF-beta; also: nearly all actives have a fitted effect of over 70% in size
Each line names hits and unclear results; the compound was inactive in the other large screens (follow-up assays come after a bar, where shown). Only some compounds are listed: those with a hit (about 19% of all), similar ones and a draw of the others. Unless noted, calls follow the shape of the dose curve; as a rule, active = well fitted curve in the direction sought with a large enough effect; inconclusive = small, poorly fitted or top-dose-only effect, or another doubt; inactive = no such curve, though single readings can be large; an effect the other way counts as inactive or inconclusive.

CC1CN(c2nc3ccccc3nc2SCC(=O)Nc2cccc(C(F)(F)F)c2)CC(C)O1 (stereo not drawn)	TDP1 cell noCPT 25.9µM, TDP1 cell CPT 14.6µM, TGFb SMAD3 inh 15.8µM | TGFb confirm 23.1µM | HepG2 tox-2 inconclusive | TGFb CCL64 inh inconclusive | TGFb COP inh inactive
Cc1nn(C)c2c1c(C(F)(F)F)cc(=O)n2C(C)C(=O)Nc1ccccc1F (stereo not drawn)	TDP1 cell CPT inconclusive (no result: IL1B secr inh, ASM inhibitor)
CC(=O)c1ccc2c(c1)N(Cc1ccc3ccccc3c1)C(=O)C(C)S2 (stereo not drawn)	TDP1 cell noCPT 5.2µM, TDP1 cell CPT 5.8µM, TGFb SMAD3 inh 7.9µM (no result: ASM inhibitor) | TGFb confirm 21µM | HepG2 tox-2 inactive | TGFb CCL64 inh inactive | TGFb COP inh inactive
CC(=O)c1c(C(C)=O)c(C)n(-c2nc(-c3ccc(C)c(C)c3)c(C)s2)c1C	TDP1 cell noCPT 23µM, IL1B secr inh -67, TDP1 cell CPT 18µM
COc1cc(/C=C/C(=O)c2ccc([N+](=O)[O-])o2)ccc1O	TDP1 cell noCPT 0.517µM, IL1B secr inh -60.1, TDP1 cell CPT 0.92µM, TGFb SMAD3 inh 1.12µM | TGFb confirm 4.11µM | HepG2 tox-2 8.2µM | TGFb CCL64 inh 2.91µM | TGFb COP inh inconclusive
Cc1ccc(OCC(=O)N/N=C\c2cn(Cc3ccccc3)c3ccccc23)cc1C	TDP1 cell noCPT inconclusive, TDP1 cell CPT inconclusive, TGFb SMAD3 inh 11.2µM | TGFb confirm 5.17µM | HepG2 tox-2 5.17µM | TGFb CCL64 inh inactive | TGFb COP inh inactive
CCOC(=O)c1sc(N)c(C(N)=O)c1C	none
Cc1cc(C(=O)N2CCN(C/C=C/c3ccccc3)CC2)cs1	TGFb SMAD3 inh 16µM | TGFb confirm inconclusive | HepG2 tox-2 inactive | TGFb CCL64 inh inactive | TGFb COP inh inactive
COc1ccc(S(=O)(=O)N2CCC(C(=O)N3CCc4ccccc4C3)CC2)cc1Cl	TDP1 cell noCPT inconclusive, IL1B secr inh inconclusive, TDP1 cell CPT inconclusive, TGFb SMAD3 inh inconclusive | TGFb confirm inconclusive | HepG2 tox-2 inactive | TGFb CCL64 inh inconclusive | TGFb COP inh inactive
COCCNC(=S)N/N=C/c1ccc(OCc2ccc(C(=O)OC)cc2)c(OC)c1	TDP1 cell noCPT 23µM, TDP1 cell CPT inconclusive
COc1ccc(NC(=O)CNC(c2ccccc2)c2ccccc2)cc1Cl	TDP1 cell noCPT inconclusive, TDP1 cell CPT inconclusive, TGFb SMAD3 inh 11µM | TGFb confirm inconclusive | HepG2 tox-2 inactive | TGFb CCL64 inh inconclusive | TGFb COP inh inactive
CC(C)(C)CN1CCN(Cc2nc(-c3ccc(F)cc3)cs2)CC1CCO (stereo not drawn)	TDP1 cell noCPT 21µM, TDP1 cell CPT 16µM, TGFb SMAD3 inh inconclusive | TGFb confirm inconclusive | HepG2 tox-2 inconclusive | TGFb CCL64 inh inactive | TGFb COP inh inactive
Cc1c(C(=O)NCc2ccc(Cl)cc2)sc2nc3n(c(=O)c12)CCCC3	TDP1 cell noCPT 16µM, TDP1 cell CPT inconclusive (no result: IL1B secr inh, ASM inhibitor, TGFb SMAD3 inh)
Cc1ccc(NC(=O)c2ccc(CSc3nnc(-c4ccncc4)n3C)cc2)cc1	none
CC(C)CCC(C)NC(=O)CN1C(=O)NC(C)(c2ccc3ccccc3c2)C1=O (stereo not drawn)	IL1B secr inh inconclusive, TDP1 cell CPT inconclusive
O=C(NCCc1ccc(Cl)cc1Cl)c1cncc(Br)c1	none
COc1ccc(NC(=O)N2CCCC2C(=O)NCc2ccc(F)cc2)cc1 (stereo not drawn)	none
CCNc1nc(=S)nc(NC(C)C)[nH]1	TDP1 cell noCPT inconclusive, TGFb SMAD3 inh inconclusive
O=C(COc1cc(F)ccc1[N+](=O)[O-])Nc1ccc(N2CCCCC2)cc1	TDP1 cell noCPT inconclusive, IL1B secr inh -67.0, TDP1 cell CPT inconclusive
NNC(=O)c1[nH]c2ccc([N+](=O)[O-])cc2c1-c1ccccc1	TDP1 cell noCPT 23µM, TDP1 cell CPT 21µM, TGFb SMAD3 inh 3.5µM | TGFb confirm inconclusive | HepG2 tox-2 inactive | TGFb CCL64 inh inconclusive | TGFb COP inh inactive
CCOc1cccc(/C=C(\C#N)C(=O)NC2CC2)c1	TDP1 cell CPT inconclusive
COC(=O)CCS(=O)(=O)c1nc(-c2ccccc2)cc(C(F)(F)F)n1	HepG2 tox-1 14µM, TDP1 cell noCPT 2.3µM, IL1B secr inh -105, TDP1 cell CPT 3.3µM, TGFb SMAD3 inh 5µM | TGFb confirm 4.6µM | HepG2 tox-2 15µM | TGFb CCL64 inh 2.1µM | TGFb COP inh inconclusive
CN(C)S(=O)(=O)c1ccc2c(c1)N(CC(=O)N1CCN(c3ccccc3F)CC1)CCS2	none (no result: TDP1 cell noCPT, IL1B secr inh, ASM inhibitor, TDP1 cell CPT)
Cc1cc(Cl)n2c(nc3ccccc32)c1C#N	TDP1 cell noCPT 0.46µM, IL1B secr inh -100, TDP1 cell CPT 0.41µM, TGFb SMAD3 inh 1.8µM | TGFb confirm 1.2µM | HepG2 tox-2 5.2µM | TGFb CCL64 inh 1.5µM | TGFb COP inh 26µM
